In all, about 33,000 sequences were measured (“E-score (-0.5 to 0.5)”: median about -0.053, highest 2% from about 0.37 on). The sample holds the highest values, similar sequences and a random draw of the others, so the mix is not that of the screen.
These sequences were tested against Hap1 (UniProt P0CE41) (assay: PBM E-score (8-mer binding enrichment) (E-score (-0.5 to 0.5)); higher = stronger / more preferred TF binding). Conditions: protein concentration: 200 nM; construct: GST-DNA-binding domain.
UniProt P0CE41, sequence (P0CE41 whole entry, the tested form may be a part): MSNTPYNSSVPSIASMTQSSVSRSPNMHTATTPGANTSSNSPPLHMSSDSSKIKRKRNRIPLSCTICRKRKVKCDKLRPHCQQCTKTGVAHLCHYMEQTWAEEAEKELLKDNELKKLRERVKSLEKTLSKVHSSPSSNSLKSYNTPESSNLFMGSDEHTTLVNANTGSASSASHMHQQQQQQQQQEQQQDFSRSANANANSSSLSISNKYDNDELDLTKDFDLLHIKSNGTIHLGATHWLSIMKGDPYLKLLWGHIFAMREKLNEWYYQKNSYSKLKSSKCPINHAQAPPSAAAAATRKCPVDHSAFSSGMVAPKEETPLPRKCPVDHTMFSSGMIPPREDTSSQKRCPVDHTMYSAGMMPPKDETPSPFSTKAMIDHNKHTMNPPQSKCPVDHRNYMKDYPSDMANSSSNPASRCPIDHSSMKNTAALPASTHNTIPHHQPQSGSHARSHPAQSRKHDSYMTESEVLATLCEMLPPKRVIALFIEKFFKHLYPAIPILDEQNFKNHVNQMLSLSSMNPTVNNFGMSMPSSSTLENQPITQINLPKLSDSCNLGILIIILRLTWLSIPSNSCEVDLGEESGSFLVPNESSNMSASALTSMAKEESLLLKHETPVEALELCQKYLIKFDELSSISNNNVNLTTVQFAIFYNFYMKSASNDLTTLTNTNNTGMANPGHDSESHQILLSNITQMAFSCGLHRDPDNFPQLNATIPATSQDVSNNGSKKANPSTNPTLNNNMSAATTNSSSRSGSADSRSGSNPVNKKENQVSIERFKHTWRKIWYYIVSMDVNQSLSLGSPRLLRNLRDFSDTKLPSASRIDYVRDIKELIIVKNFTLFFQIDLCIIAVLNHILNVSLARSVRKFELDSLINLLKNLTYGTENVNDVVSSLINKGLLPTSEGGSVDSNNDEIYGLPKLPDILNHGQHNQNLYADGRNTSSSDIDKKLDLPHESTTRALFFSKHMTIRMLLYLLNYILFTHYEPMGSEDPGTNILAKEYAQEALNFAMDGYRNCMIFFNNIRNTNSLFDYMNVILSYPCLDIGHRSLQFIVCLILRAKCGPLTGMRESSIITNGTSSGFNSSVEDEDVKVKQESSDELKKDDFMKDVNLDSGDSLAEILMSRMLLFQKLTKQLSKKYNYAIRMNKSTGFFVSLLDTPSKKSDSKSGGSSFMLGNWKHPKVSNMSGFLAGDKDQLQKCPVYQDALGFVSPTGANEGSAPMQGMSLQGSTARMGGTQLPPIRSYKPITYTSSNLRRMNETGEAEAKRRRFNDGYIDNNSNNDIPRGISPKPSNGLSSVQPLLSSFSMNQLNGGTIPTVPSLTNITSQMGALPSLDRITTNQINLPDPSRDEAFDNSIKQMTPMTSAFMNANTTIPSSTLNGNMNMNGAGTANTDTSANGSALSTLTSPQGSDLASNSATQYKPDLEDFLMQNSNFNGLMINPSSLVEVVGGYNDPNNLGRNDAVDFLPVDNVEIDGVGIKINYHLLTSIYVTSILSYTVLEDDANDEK
Summary of the method: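 Yeast transcription factors carrying a GST tag, as full-length proteins or DNA-binding domains, were produced by PURExpress in vitro transcription/translation. About 100-200 nM protein was applied to universal all-10-mer Agilent arrays, double-stranded by primer extension on fresh or once-stripped slides. Bound protein was detected with fluorescent anti-GST, and scans were normalised with masliner. The Universal PBM Analysis Suite gave each ungapped eight-base word, pooled with its reverse complement, an E-score, a modified Wilcoxon-Mann-Whitney statistic.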

Sequence | PBM E-score
CCGGAGGC | 0.286
GAGGGAGC | -0.175
ACGGGCGA | 0.333
AGAGTTAC | -0.312
GACCGGGC | 0.331
GTACCGAA | 0.0413
GTACCGCA | 0.236
CTGATTTC | -0.0451
CGCCGTCC | 0.0969
CGTGGTCC | -0.0363
CCGGGCCG | 0.425
GACCCCGA | 0.285
AATCCCGA | 0.409
ACGACGGA | 0.199
AATTCCGG | 0.451
GGATAAAA | 0.261
AGACCGGC | 0.235
CAAGTGTC | -0.197
CTCCGAAC | 0.415
AGCCCCTG | -0.269
GGTAGTTA | 0.0824
CAGGACCG | -0.00407
GCGGTCGA | 0.163
GGCGGTAC | 0.0136

Sequence | PBM E-score
ATGTTTCA | -0.21
ACGCCCGA | 0.371
AACAAAGC | -0.0164
ATAACGCA | 0.0362
GTAGGGAC | -0.0187
CAGTTCGA | -0.156
GACCGAGA | 0.382
TACGGAGA | 0.326
AGCCGGTC | 0.0184
AAAGCCGC | 0.305
CGCCGATC | 0.326
CGTATCGC | 0.208
GGATTTAA | 0.444
GCCAGAGA | -0.227
GGGCGTTA | 0.147
CTCCGTAA | 0.296
CTTCCGGC | 0.275
GGGCGGAC | 0.279
CTACGGAA | 0.17
ATATATCC | 0.399
CACGCTAA | -0.0232
CGGCGGAG | 0.387
AGACACGG | 0.0548
ACAGGGCC | 0.115

— the supplement of paper PMC3334620
